Where “and” joins values, the source holds several entries; their conditions need not be identical. Equal values may be shown once. Calls of active or inactive are those of the source. The calls were made as follows: active = hit-call score of the fitted dose curve at least 0.9, where 1 is the maximum; inactive = score below 0.9.
Read-out: Urokinase-type plasminogen activator receptor (uPAR), PLAUR (gene 5329)
Assay: BSK_BE3C_uPAR: BioMAP Diversity Plus: BE3C Assay for Urokinase-type plasminogen activator receptor (uPAR) Biomarker Activity (AID 2283039);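 as to outcome: cells exposed to compound for one day before measurement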
Details: primary human bronchial epithelial cells; actives raise or lower the signal
Description: BSK_BE3C is a cell-based, multiplexed-readout assay that uses bronchial epithelial cell, a human lung primary cell, with measurements taken at 24 hours after chemical dosing in a 96-well plate.BSK_BE3CAR is an assay component measured in the BSK_BE3C assay. It measures uPAR antibody related to regulation of gene expression using ELISA technology.Data from the assay component BSK_BE3CAR was analyzed into 1 assay endpoint. This assay endpoint, BSK_BE3CAR, was analyzed with bidirectional fitting relative to DMSO as the negative control and baseline of activity. Using a type of binding reporter, gain or loss-of-signal activity can be used to understand changes in the signaling as they relate to the gene PLAUR. Furthermore, this assay endpoint can be referred to as a primary readout, because this assay has produced multiple assay endpoints where this one serves a signaling function. To generalize the intended target to other relatable targets, this assay endpoint is annotated to the cytokine intended target family, where the subfamily is plasmogen activator.
The levels of cell surface (or secreted, indicated by the prefix "s") biomarker endpoints were measured by ELISA. Overt cytotoxicity to cells in confluent adherent cultures (all systems other than the BT system) was assessed by measuring total protein levels using sulforhodamine B (SRB) staining in parallel cultures at the time of biomarker measurements, indicated as SRB endpoints. For proliferation assays for adherent cell types, individual cell types are cultured at sub-confluence and relative cell numbers quantified by SRB staining at time points optimized for each system (48 h: 3C and CASM3C systems; 72 h: BT and HDF3CGF systems; 96 h: SAg system). SRB was performed by staining cells with 0.1% SRB after fixation with 10% TCA and reading wells at 560 nm.Viability and proliferation of PBMC (T cells) was quantified by Alamar Blue reduction for the SAg and BT systems. For PBMC viability (referred to as PBMC Cytotoxicity within the assay endpoint names), cells were plated (75,000/well in a 96-well plate) and then chemical samples added for 1 h before addition of activators, SEB and TSST-1 (20 ng/mL final concentration each). Cells were incubated for 90 h. Then, Alamar Blue (20 uL/well) (Invitrogen, Cat DAL1100) was added for 6 h, and the plates were read with a fluorescence microplate reader at 546/580 nm (excitation/emission). For PBMC proliferation, cells were plated and activated as above but incubated for only 16 h prior to addition of Alamar Blue. Plates were read after 6 h.

outcome, inactive:
COc1ccc2nc(N)sc2c1
COCc1c(C(C)C)nc(C(C)C)c(/C=C/[C@@H](O)C[C@@H](O)CC(=O)O)c1-c1ccc(F)cc1
CCO[Si](CCCN=C=O)(OCC)OCC
c1ccc(-c2ccccn2)nc1
C/C=C\C/C=C/CCCCCCCCOC(C)=O
CCO[Si](C)(OCC)OCC
CC1OC1C1CCC2(C)OC2C1 (stereo unspecified)
N#[N+]c1ccc2c(S(=O)(=O)[O-])cccc2c1O
C=C[Si](OC(C)=O)(OC(C)=O)OC(C)=O
O=c1c2ccccc2oc2ccccc12
CO[Si](OC)(OC)c1ccccc1
O=Nc1ccc(O)cc1
O=C(c1ccc(O)cc1)c1ccc(O)cc1O
CCCCCCCCc1ccc(Nc2ccc(CCCCCCCC)cc2)cc1
O=C(Nc1ccccc1SSc1ccccc1NC(=O)c1ccccc1)c1ccccc1
CCOc1nc(F)cc2nc(S(=O)(=O)Nc3c(Cl)cccc3C(=O)OC)nn12
CC(C)C(=O)C(C)C
CCCCC(CC)COCC1CO1 (stereo unspecified)
c1ccc2c(c1)ccc1ncccc12
c1ccc2c(c1)ccc1cc3c(ccc4ccccc43)cc12
C=CC=CC=CCCCCC
CC(C)(c1cc(Br)c(OCCO)c(Br)c1)c1cc(Br)c(OCCO)c(Br)c1
CN1C(=O)N(C)C(O)C1O (stereo unspecified)
CCCCC/C=C\C/C=C\CCCCCCCC(=O)OC
S=C(NC1CCCCC1)NC1CCCCC1
C=CC(=O)OCC(Br)CBr (stereo unspecified)
CCCCC(CC)COC(=O)c1ccccc1O (stereo unspecified)
O=C1CCCN1CCO
C=CCOCC(O)CCl (stereo unspecified)

AC50, active:
O=C(Cl)c1cc(C(=O)Cl)cc(C(=O)Cl)c1 24.4 µM
Nc1ccc(N)c(Cl)c1 11.1 µM and 4.19 µM
C#CC1(O)CC[C@H]2[C@@H]3CCC4=CCCC[C@@H]4[C@H]3CC[C@@]21C (stereo partly specified) 20 µM
CCCCCCCCCCCCCCCC[N+](C)(C)CC 2.08 µM
CCOC(=O)c1ccccc1C(=C1C=C(Br)C(=O)C(Br)=C1)c1cc(Br)c(O)c(Br)c1 7.89 µM and 4.27 µM
C=CCOc1c(Br)cc(Br)cc1Br 25.2 µM
CCCCNc1ccc(NCCCC)c2c1C(=O)c1ccccc1C2=O 6.83 µM

From PubChem BioAssay (EPA / NIEHS)
